# This is a sample that favours compounds with a hit; in the whole collection about 2.4% have one here.
# L929 necroptosis – blocks zVAD induced death of L929 cells; 220,000 compounds, 0.38% hits; AID 1377; L929 zVAD necroptosis rescue, ATP luminescence, 24 h; with zVAD 60 µM; viability rescue, % at 10 µM;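 active = activation, scaled between plate controls, above about 75%, limit read from the data; inactive = activation under that limit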
# PKD1 kinase inh – blocks activity of human protein kinase D1. PKD1 kinase fluorescence polarization assay. Q15139. AID 797. inhibition, % (no concentration beside the values). 200,000 compounds, 0.056% hits; in the data active = inhibition above about 50%
# Target sequence (Q15139 whole entry, looked up): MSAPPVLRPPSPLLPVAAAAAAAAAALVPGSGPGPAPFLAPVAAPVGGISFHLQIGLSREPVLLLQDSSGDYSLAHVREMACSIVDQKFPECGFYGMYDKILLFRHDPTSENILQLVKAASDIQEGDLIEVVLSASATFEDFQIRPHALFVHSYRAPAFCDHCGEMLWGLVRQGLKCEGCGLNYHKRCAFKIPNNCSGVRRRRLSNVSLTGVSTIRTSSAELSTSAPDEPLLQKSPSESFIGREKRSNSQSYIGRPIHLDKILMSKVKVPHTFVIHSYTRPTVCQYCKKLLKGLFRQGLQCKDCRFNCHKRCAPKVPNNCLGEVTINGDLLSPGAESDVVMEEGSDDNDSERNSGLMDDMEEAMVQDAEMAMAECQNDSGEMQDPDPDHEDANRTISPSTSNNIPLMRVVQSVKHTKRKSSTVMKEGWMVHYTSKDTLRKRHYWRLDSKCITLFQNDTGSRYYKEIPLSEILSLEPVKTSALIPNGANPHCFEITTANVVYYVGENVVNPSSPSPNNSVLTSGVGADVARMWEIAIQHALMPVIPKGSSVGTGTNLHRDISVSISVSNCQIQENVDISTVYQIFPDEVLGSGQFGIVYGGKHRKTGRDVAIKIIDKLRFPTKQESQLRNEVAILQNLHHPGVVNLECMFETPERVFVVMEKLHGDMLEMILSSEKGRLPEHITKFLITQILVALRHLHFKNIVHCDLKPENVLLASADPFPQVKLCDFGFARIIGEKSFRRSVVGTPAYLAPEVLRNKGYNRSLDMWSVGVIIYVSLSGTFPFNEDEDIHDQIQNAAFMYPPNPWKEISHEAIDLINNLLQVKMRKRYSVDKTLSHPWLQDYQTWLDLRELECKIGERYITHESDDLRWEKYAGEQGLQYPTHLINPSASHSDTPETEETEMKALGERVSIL
# DTT redox prof – compounds producing H2O2 with reducing agent – biochemical, NIH compound library profiling, artefact control for MLSCN library redox annotation, primary screen. activation, % at 10 µM. AID 878. DTT-dependent redox cycling H2O2, phenol red/HRP absorbance; 100% = 100 µM peroxide control, 0% = buffer. 200,000 compounds, 0.03% hits;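 active = activation of at least 50% relative to the plate's high and low controls in the primary single-dose screen; inactive = activation below 50%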;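 note: compound incubated with DTT at 0.8 mM final as the reducing agent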
# WT yeast gro inh – growth inhibition of WT yeast, mitochondrial fusion screen. mitochondrial fusion phenotypic screen, WT strain. inhibition, % at 10 µM. 190,000 compounds, 2.1% hits; in the data active = inhibition above about 58%; tested in S. cerevisiae
# PERK inh – blocks human PERK kinase; AID 1416; 220,000 compounds, 0.17% hits; CHO PERK-DD fusion, SEAP luminescence translation reporter; Q9NZJ5; inhibition, % at 5.6 µM;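 active = inhibition above the mean inhibition of all tested compounds plus 3 SD, set separately per screening campaign, cut at about 2.9% in these data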;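 note: PERK kinase domain activated by AP20187 dimerizer at 100 nM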
# TNF necrop inh – inhibitors of TNF-alpha induced necroptosis in Jurkat FADD-/- cells; activation (protection from cell death), % at 10 µM; AID 463075; Jurkat FADD-/- TNF necroptosis rescue, ATP luminescence, 24 h; 0 = TNF only, 100 = no-TNF cells; 220,000 compounds, 0.068% hits;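 active = activation, meaning protection from cell death, of at least 50% relative to plate controls; inactive = activation below 50%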;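 note: necroptosis triggered by 40 ng/mL TNF-alpha added together with compound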
# Hits are given with their value; - = inactive; . = no result given.
SMILES,L929 necroptosis,PKD1 kinase inh,DTT redox prof,WT yeast gro inh,PERK inh,TNF necrop inh
CN1CC(c2ccccc2)C2(SC(=S)N(Cc3ccco3)C2=O)C12C(=O)Nc1ccccc12 (stereo not drawn),-,-,-,80,-,-
CCOC(=O)c1c(Nc2ccccc2OCCOC)n[nH]c1C,-,.,.,.,-,-
CC(NC(=O)Cn1ncc(Cl)c(Cl)c1=O)C12CC3CC(CC(C3)C1)C2 (stereo not drawn),-,-,-,64,-,-
CSC1=C(C#N)C(c2ccccc2Cl)C(C(C)=O)=C(C)N1 (stereo not drawn),-,-,-,-,-,-
O=C(Nc1ccccc1N1CCN(c2ccccc2)CC1)c1ccccc1F,-,-,-,-,-,-
Cc1noc(C)c1C(=O)OCC(=O)Nc1ccccc1C(=O)NC(C)c1ccccc1 (stereo not drawn),-,-,-,-,-,-
Cc1ccc2nc(N/C(=N/S(=O)(=O)c3cccs3)c3ccccc3Cl)sc2c1,-,-,-,-,-,-
Cc1cc(C(=O)CSc2nncn2C)c(C)n1-c1ccccc1,-,-,-,-,-,-
COc1ccc(C2CC(c3ccccc3)=NN2C(=O)c2cccs2)cc1 (stereo not drawn),-,-,-,77.8,-,-
COc1ccc(-c2csc3ncnc(Cl)c23)cc1,-,-,-,-,-,-
Cc1ccc(N/N=C(\Cc2nc3ccccc3[nH]2)c2ccccc2)cc1,-,-,-,-,-,-
Cc1ccc2nc(-c3ccccc3)c(CN3CCSCC3)n2c1,-,-,-,-,-,-
O=C(NC(=O)c1ccccc1)OCCN1C(=O)c2ccccc2C1=O,-,-,-,-,-,-
O=C(N/N=C/c1ccc(Cl)cc1)c1n[nH]c2c1CCCC2,-,.,.,.,-,-
COc1nc2c(c(-c3cc(Br)cs3)c1C#N)Cc1ccccc1-2,-,.,.,.,-,-
CCn1cc(C(=O)OCC(=O)c2cc(C)n(-c3cccc(C(F)(F)F)c3)c2C)c(=O)c2ccc(C)nc21,-,-,-,68,-,-
COc1cc(/C=N/n2cnnc2)ccc1OCc1ccccc1,-,-,-,64,-,-
CCS(=O)(=O)N1CCC(C(=O)NCc2ccc(F)cc2)CC1,-,-,-,-,3.4,-
O=C(CCc1ccccc1)NNC(=O)c1ccc(F)cc1,-,-,-,-,-,-
COC(=O)C1=C(O)C(C(=O)OC)C(c2ccc(C)cc2)C(C#N)(C#N)C1c1ccc(C)cc1 (stereo not drawn),-,-,-,66.7,-,-
Cc1ccc(C)c(/C=N/n2cc(-c3ccccc3)[nH]c2=S)c1,-,-,-,70.5,-,-
O=C(OCC(=O)N1CCCc2ccccc21)c1cccc(S(=O)(=O)N2CCc3ccccc32)c1,-,-,-,-,-,-
CCN1CCN(CCNC(=O)c2ccc(/C=C3/Sc4ccccc4N(Cc4cccc(Cl)c4)C3=O)cc2)CC1,-,-,-,98,-,-
O=S(=O)(/C=C/c1ccccc1)Oc1ccccc1,-,-,-,-,-,-
CC1OC2(OC1C)C(=O)Nc1ccccc12 (stereo not drawn),-,-,-,-,-,-
SMILES,L929 necroptosis,PKD1 kinase inh,DTT redox prof,WT yeast gro inh,PERK inh,TNF necrop inh
C/C(=N\Nc1nc2ccccc2[nH]1)c1cc2ccccc2o1,-,-,-,60,-,-
COc1cc(C(=O)OCC(=O)NC(=O)C2CCCCC2)ccc1OC(F)F,-,-,-,-,-,-
CCN(CC)CCNC(=O)Cn1c(-c2ccccn2)nc2ccccc21,.,-,-,61,-,-
Cc1nc(N2CCN(c3ccccc3)CC2)c2c3c(sc2n1)CCC3,.,.,.,74,.,.
O=C(NC(=S)N(Cc1ccccc1)c1ccccn1)C1CC1,-,-,-,-,-,-
CC(C)C(=O)N1CCC(CN=Cc2c(O)n(C3CCCCC3)c(=O)n(C3CCCCC3)c2=O)CC1,-,-,-,77,-,-
Cc1ccc(OCCn2c(NC(=O)c3ccco3)nc3ccccc32)cc1,-,-,-,-,-,-
Cc1ccc(NC(=S)NC(C)CCc2ccccc2)cc1C (stereo not drawn),.,-,-,68,-,-
CN(Cc1ccccc1)S(=O)(=O)c1ccc(C(=O)Nc2nnc(C3CC3)o2)cc1,-,-,-,74,-,-
COC(=O)c1ccc2c(=O)n(CCCCCC(=O)NC(C)C)c(=O)[nH]c2c1,-,-,-,-,-,-
CCOc1cc(C(=O)N(C)Cc2cc3ccccc3[nH]c2=O)cc(OCC)c1OCC,-,-,-,77.8,-,-
CCN1CCN(S(=O)(=O)c2ccc(Cl)c(C(=O)NC(C)(C)C)c2)CC1,-,-,-,-,-,-
Cc1ccc(C)c(N2CCN(C(=S)Nc3ccc4nc(N5CCN(C)CC5)cc(C)c4c3)CC2)c1,-,-,-,72,-,-
O=C(Nc1nnc(C2=COCCO2)o1)c1ccc(Cc2ccccc2)cc1,-,-,-,68,-,-
Cc1ccc(-c2nc3cc(Br)cnc3nc2-c2ccc(C)cc2)cc1,-,-,-,76.5,-,-
C=CCNC(=S)NNC(=O)COc1ccc2cc(Br)ccc2c1,-,-,-,59,-,-
CN1CC(c2ccccn2)C2(SC(=S)N(Cc3ccccc3)C2=O)C12C(=O)Nc1ccccc12 (stereo not drawn),-,-,-,-,-,-
O=C(CSc1ccncc1)Nc1ccc2ccccc2c1,-,71.1,-,-,-,-
COC(=O)c1ccc(CSc2nnc(NC(=O)C3CC(=O)N(c4ccc5c(c4)OCCO5)C3)s2)cc1 (stereo not drawn),-,-,-,-,-,-
S=C(N/N=C1\CCc2ccccc21)NC1CCCCC1,-,-,-,70,-,-
Cc1cccc(OCC(=O)N/N=C/c2ccccc2C(=O)O)c1,-,-,-,-,-,-
COC(=O)CN1C(c2ccc(Cl)cc2)=Nc2ccc(Cl)cc2C1c1ccccc1 (stereo not drawn),-,-,-,82,-,-
CCOC(=O)C(=NC1CCS(=O)(=O)C1)NNc1ccc(Br)cc1 (stereo not drawn),-,-,-,58.9,-,-
S=C1NCCc2ccccc2C1c1ccccc1 (stereo not drawn),-,-,-,-,-,-
Cc1ccc(C)c(OCCCCn2ccnc2)c1,-,-,-,-,-,-
SMILES,L929 necroptosis,PKD1 kinase inh,DTT redox prof,WT yeast gro inh,PERK inh,TNF necrop inh
CCCCNCC#CCOc1cc(C)ccc1C(C)C,-,-,-,74,-,-
CCN(CC)CCCNc1oc(-c2ccccc2[N+](=O)[O-])nc1C#N,-,.,.,.,-,-
N=c1c2c(ncn1Cc1ccco1)Oc1cc(O)ccc1C2c1ccccc1 (stereo not drawn),-,.,.,.,-,-
Cc1ccc(CNC(=O)Cc2noc3ccccc23)cc1,-,-,-,-,-,-
CC1=NN(C(N)=S)C(=O)C1N=Nc1ccccc1 (stereo not drawn),-,-,-,70.0,-,-
NC(=S)N/N=C/c1c(O)ccc2ccccc12,-,.,.,.,-,-
Cn1c(Oc2ccc3c(c2)OCO3)nc2c1c(=O)n(Cc1ccccc1)c(=O)n2C,-,-,-,98,-,-

# Screening results: PubChem BioAssay, several laboratories
